Our source for the Potency and activity (max response) values is PubChem BioAssay (NCATS).

Assay [1] concerns the target Cytochrome P450 3A7 (Homo sapiens) (UniProt P24462). Put plainly: Cytochrome P450 family 3 subfamily A member 7 (CYP3A7) small molecule antagonists: luciferase biochemical qHTS assay (AID 1963596). Also: % is scaled to controls: 0 for no effect and ±100 for the full control effect; nearly all actives have a fitted effect of over 40% in size. The method, boiled down:
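P450-Glo luminescent assay: CYP3A7 enzyme converts a proluciferin substrate to luciferin, detected by luciferase reagent; light proportional to activity. Compounds in DMSO preincubated 10 min with enzyme-substrate mix at room temperature, then NADPH regeneration added for 1 h.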

Assay [2] in a line: Viability qHTS for spleen associated tyrosine kinase inhibitor (SYKi) naive MV4-11 cells (AID 1963823). Also: nearly all actives have a fitted effect of over 40% in size. Also: potency is read from the fitted curve at half-maximal effect. The method, boiled down: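 Compounds were dispensed acoustically onto plates, MV4-11 cells (SYKi-naive) added at 500 per well, and plates incubated 72 hr at 37 C. CellTiter-Glo was added and luminescence measured after 10 min.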
For orientation: Quantitative high-throughput screening tests each substance at several concentrations.

A short description of assay [3]: Viability qHTS for spleen associated tyrosine kinase inhibitor (SYKi) drug resistant MV4-11 cells (AID 1963824). Also: nearly all actives have a fitted effect of over 35% in size. Also: potency is read from the fitted curve at half-maximal effect. Put shortly: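 SYK inhibitor-resistant MV4-11 AML cells, 500 per well, added to predispensed compounds and incubated 72 hr at 37 C, 5% CO2. Viability measured by CellTiter-Glo luminescence after 10 min at room temperature.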
Assay [4] in a line: Cellular viability qHTS for adrenocortical cancer (ACC) cell line SW-13 (AID 1963989). Also: nearly all actives have a fitted effect of over 65% in size. Also: potency is read from the fitted curve at half-maximal effect.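 As to activity (max response): cells grown in serum-free medium with ITS supplement; % is scaled to controls: 0 for no effect and ±100 for the full control effect.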 The settings on record: SW-13 ACC cells viability, CellTiter-Glo, 48 h; activity (max response): stronger effect = lower value. The method, boiled down:
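Compound titrations (up to 46 uM final, in DMSO) were applied to SW-13 cells for 48 h at 37C/5% CO2. Reading used CellTiter-Glo after 20 min at room temperature; fitted curves yielded IC50 and efficacy.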

Assay [5] in a line: Cellular viability qHTS for adrenocortical cancer (ACC) cell line NCI-H295R (AID 1963990). Also: nearly all actives have a fitted effect of over 60% in size. Also: potency is read from the fitted curve at half-maximal effect. Put shortly: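 Readout: CellTiter-Glo luminescence, 20 min RT. Exposure: 48 h, 37C/5% CO2. Cells: NCI-H295R, ITS-DMEM serum-free. Range: up to 46 uM. Analysis: 4PL fit, IC50 plus efficacy.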

Values joined by “and” are separate entries in the source; they are usually repeats but may differ in a detail not shown here. Identical values can stand only once. Inconclusive results are not listed. Some structures have more than one record in an assay (separate samples or runs), and their calls can disagree. Active and inactive are the calls of the source. Calls follow the shape of the dose curve; as a rule, active = well fitted curve in the direction sought with a large enough effect; inconclusive = small, poorly fitted or top-dose-only effect, or another doubt; inactive = no such curve, though single readings can be large; an effect the other way counts as inactive or inconclusive.

Cytochrome P450 3A7 (Homo sapiens), sequence (P24462 whole entry, looked up): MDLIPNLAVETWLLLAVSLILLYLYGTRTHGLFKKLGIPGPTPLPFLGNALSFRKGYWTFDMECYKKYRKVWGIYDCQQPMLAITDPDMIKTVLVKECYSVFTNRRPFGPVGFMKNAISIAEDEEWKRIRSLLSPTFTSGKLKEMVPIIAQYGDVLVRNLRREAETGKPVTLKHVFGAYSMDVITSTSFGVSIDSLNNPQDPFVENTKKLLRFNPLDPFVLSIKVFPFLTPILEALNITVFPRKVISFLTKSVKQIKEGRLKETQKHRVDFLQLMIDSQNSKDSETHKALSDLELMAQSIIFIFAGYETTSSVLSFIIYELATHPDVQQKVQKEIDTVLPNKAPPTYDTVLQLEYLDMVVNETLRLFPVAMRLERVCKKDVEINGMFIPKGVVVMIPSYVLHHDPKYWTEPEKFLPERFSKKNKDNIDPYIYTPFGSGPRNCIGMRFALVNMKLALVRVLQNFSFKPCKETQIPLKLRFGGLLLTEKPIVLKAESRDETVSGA

As to `C[C@H]1CN(C[C@H](Cc2ccccc2)C(=O)NCC(=O)O)CC[C@@]1(C)c1cccc(O)c1`, the Potency result in assay [1], in assay [2], in assay [3] and in assay [5] was “inactive” throughout. For the same molecule, the activity (max response) in assay [4] is 8.76% (inactive).

With `O=C(O)Cc1ccc(-c2ccccc2)cc1`, the Potency entry in assay [1], in assay [2], in assay [3] and in assay [5] was “inactive” each time. The activity (max response) in assay [4] was 3.26% (inactive).

Consider `O=c1[nH]cnc2c1ncn2[C@@H]1O[C@H](CO)[C@@H](O)[C@H]1O`, for which the Potency entry in assay [1], in assay [2], in assay [3] and in assay [5] was “inactive” each time. In addition, in assay [4], the activity (max response) is 4.44% (inactive).

With `CC(C)NC(=O)c1ccc(C=O)cc1`, the Potency entry in assay [1], in assay [2], in assay [3] and in assay [5] was “inactive” throughout. In addition, the activity (max response) in assay [4] was 10.9% (inactive).

`C/C=C/C(=O)N(CC)c1ccccc1C`: the Potency result in assay [1], in assay [2], in assay [3] and in assay [5] was “inactive” each time. In addition, the activity (max response) in assay [4] was 5.92% (inactive) and 3.5% (inactive).

With `NC(=Nc1ccccc1)Nc1ccccc1`, the Potency result in assay [1] and in assay [5] was “inactive” throughout. Moreover, the Potency in assay [2] was 38.6 µM (active) and inactive; in assay [3], 34.4 µM (active). Further, the activity (max response) in assay [4] was -1.07% (inactive).

Regarding `Cc1ccc(S(=O)(=O)NC(=O)NC2CCCCC2)cc1`, the Potency result in assay [1], in assay [2], in assay [3] and in assay [5] was “inactive” throughout. For the same molecule, in assay [4], the activity (max response) was 8.41% (inactive).

With `O=[N+]([O-])c1cncn1CCN1CCOCC1`, the Potency result in assay [1], in assay [2], in assay [3] and in assay [5] was “inactive” throughout. The activity (max response) in assay [4] was 13.4% (inactive) and -13.9% (inactive).

Turning to `O=C(O)COc1nn(Cc2ccccc2)c2ccccc12`, the Potency entry in assay [1], in assay [2], in assay [3] and in assay [5] was “inactive” each time. The activity (max response) in assay [4] is 10.3% (inactive).

For `Cn1c(=O)c2c(ncn2CC2OCCO2)n(C)c1=O`, the Potency entry in assay [1], in assay [2], in assay [3] and in assay [5] was “inactive” in each case. Besides, in assay [4], the activity (max response) was 8.06% (inactive) and -6.96% (inactive).

Turning to `CC1(C)S[C@@H]2[C@H](N=CN3CCCCCC3)C(=O)N2[C@H]1C(=O)O`, the Potency entry in assay [1], in assay [2], in assay [3] and in assay [5] was “inactive” in each case. Moreover, the activity (max response) in assay [4] was 3.39% (inactive).

Regarding `CCN(CC)CCNC(=O)c1ccc(N)cc1`, the Potency result in assay [1], in assay [2], in assay [3] and in assay [5] was “inactive” in each case. In assay [4], the activity (max response) is 13% (inactive).

Take `O=C(/C=C/c1ccc(O)c(O)c1)O[C@@H]1C[C@@](OC(=O)/C=C/c2ccc(O)c(O)c2)(C(=O)O)C[C@@H](O)[C@@H]1O`: the Potency entry in assay [1], in assay [2], in assay [3] and in assay [5] was “inactive” each time. In assay [4], the activity (max response) was 4.38% (inactive).

Regarding `CCC(=O)c1ccc(O)cc1`, the Potency result in assay [1], in assay [2] and in assay [5] was “inactive” each time. Besides, the Potency in assay [3] is 7.5 µM (active). For the same molecule, the activity (max response) in assay [4] was 5.38% (inactive).

Take `CC1(C)OC(=O)NC1=O`: the Potency result in assay [1], in assay [2], in assay [3] and in assay [5] was “inactive” each time. The activity (max response) in assay [4] was 15.1% (inactive).

In the case of `OC[C@@H](O)[C@@H](O)[C@H](O)[C@H](O)CO`, the Potency entry in assay [1], in assay [2], in assay [3] and in assay [5] was “inactive” throughout. Also, the activity (max response) in assay [4] is -5.63% (inactive).

As to `CC(=O)Nc1ncc([N+](=O)[O-])s1`, the Potency result in assay [1], in assay [2], in assay [3] and in assay [5] was “inactive” each time. Further, the activity (max response) in assay [4] was 10.5% (inactive).

For the molecule `CC[C@H](C)[C@H](N)C(=O)O`, the Potency entry in assay [1], in assay [2], in assay [3] and in assay [5] was “inactive” each time. Besides, the activity (max response) in assay [4] is 4.01% (inactive).

For `Cc1c(N)cccc1C(F)(F)F`, the Potency result in assay [1], in assay [2], in assay [3] and in assay [5] was “inactive” throughout. The activity (max response) in assay [4] is 12.6% (inactive).

In the case of `CC(=O)NC(=O)c1ccccc1O`, the Potency entry in assay [1], in assay [2], in assay [3] and in assay [5] was “inactive” in each case. Further, in assay [4], the activity (max response) was -23.9% (inactive).

In the case of `CN(N=O)C(=O)N[C@@H]1[C@@H](O)[C@H](O)[C@@H](CO)O[C@@H]1O`, the Potency result in assay [1], in assay [2], in assay [3] and in assay [5] was “inactive” throughout. In assay [4], the activity (max response) was 0.228% (inactive) and 12.5% (inactive).

Consider `OC1(c2ccc(Cl)cc2)CCNCC1`, for which the Potency entry in assay [1], in assay [2], in assay [3] and in assay [5] was “inactive” in each case. In addition, the activity (max response) in assay [4] is 11.1% (inactive).

`OC[C@H]1O[C@@H](n2cnc3c2NC=NC[C@H]3O)C[C@@H]1O`: the Potency result in assay [1], in assay [2], in assay [3] and in assay [5] was “inactive” throughout. In addition, the activity (max response) in assay [4] is 12.8% (inactive).

Take `CCN(CC)CCNC(=O)COc1ccc(Cl)cc1`: the Potency entry in assay [1], in assay [2], in assay [3] and in assay [5] was “inactive” each time. The activity (max response) in assay [4] was 6.48% (inactive).

With `C[N+](C)(C)CCOC(=O)CCC(=O)OCC[N+](C)(C)C`, the Potency entry in assay [1], in assay [2], in assay [3] and in assay [5] was “inactive” throughout. Moreover, in assay [4], the activity (max response) was 11.2% (inactive).

Consider `CC(=O)N[C@@H](Cc1ccc(O)cc1)C(=O)O`, for which the Potency result in assay [1], in assay [2], in assay [3] and in assay [5] was “inactive” each time. For the same molecule, the activity (max response) in assay [4] was -8.88% (inactive).

`CN(C)C(=O)c1cc2cnc(Nc3ccc(N4CCNCC4)cn3)nc2n1C1CCCC1`: the Potency entry in assay [1] and in assay [5] was “inactive” each time. For the same molecule, the Potency in assay [2] was 2.31 µM (active); in assay [3], 5.17 µM (active). For the same molecule, the activity (max response) in assay [4] is -9.21% (inactive).

On to `COc1cc2c(NC3CCN(CC4CCCCC4)CC3)nc(N3CCCN(C(C)C)CC3)nc2cc1OCCCN1CCCCC1`, for which, in assay [1], the Potency result was “inactive”. The Potency in assay [2] was 2.59 µM (active); in assay [3] it was 3.66 µM (active); in assay [4], 7.08 µM (active); in assay [5] it was 22.4 µM (active).
